# Columns and labels:
# [1] = target: T1, Tyrosine-protein kinase ITK/TSK (Homo sapiens) (UniProt Q08881); settings: at 10 µM
# T1 sequence (whole entry): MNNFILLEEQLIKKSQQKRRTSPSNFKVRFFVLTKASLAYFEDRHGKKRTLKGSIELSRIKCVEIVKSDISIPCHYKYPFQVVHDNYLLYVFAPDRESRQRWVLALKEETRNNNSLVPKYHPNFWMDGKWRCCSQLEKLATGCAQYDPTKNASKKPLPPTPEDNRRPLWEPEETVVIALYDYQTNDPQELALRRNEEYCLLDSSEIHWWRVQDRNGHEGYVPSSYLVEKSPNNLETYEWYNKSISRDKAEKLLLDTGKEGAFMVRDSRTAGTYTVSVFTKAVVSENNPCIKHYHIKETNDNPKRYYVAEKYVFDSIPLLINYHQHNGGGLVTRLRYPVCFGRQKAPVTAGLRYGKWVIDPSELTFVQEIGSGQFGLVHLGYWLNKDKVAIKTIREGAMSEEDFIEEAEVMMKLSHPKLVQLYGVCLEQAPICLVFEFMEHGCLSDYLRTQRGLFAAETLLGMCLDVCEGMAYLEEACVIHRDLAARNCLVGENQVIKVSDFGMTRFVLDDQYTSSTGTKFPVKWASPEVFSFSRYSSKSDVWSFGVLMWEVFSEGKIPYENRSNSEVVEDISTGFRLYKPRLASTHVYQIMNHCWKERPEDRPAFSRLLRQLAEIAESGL
# [2] = target: Tyrosine-protein kinase JAK2 (Homo sapiens) (UniProt O60674); settings: at 1 µM
# [3] = target: Tyrosine-protein kinase JAK2 (Homo sapiens) (UniProt O60674); settings: at 10 µM
# [4] = target: T2, Tyrosine-protein kinase JAK3 (Homo sapiens) (UniProt P52333); settings: at 1 µM
# T2 sequence (whole entry): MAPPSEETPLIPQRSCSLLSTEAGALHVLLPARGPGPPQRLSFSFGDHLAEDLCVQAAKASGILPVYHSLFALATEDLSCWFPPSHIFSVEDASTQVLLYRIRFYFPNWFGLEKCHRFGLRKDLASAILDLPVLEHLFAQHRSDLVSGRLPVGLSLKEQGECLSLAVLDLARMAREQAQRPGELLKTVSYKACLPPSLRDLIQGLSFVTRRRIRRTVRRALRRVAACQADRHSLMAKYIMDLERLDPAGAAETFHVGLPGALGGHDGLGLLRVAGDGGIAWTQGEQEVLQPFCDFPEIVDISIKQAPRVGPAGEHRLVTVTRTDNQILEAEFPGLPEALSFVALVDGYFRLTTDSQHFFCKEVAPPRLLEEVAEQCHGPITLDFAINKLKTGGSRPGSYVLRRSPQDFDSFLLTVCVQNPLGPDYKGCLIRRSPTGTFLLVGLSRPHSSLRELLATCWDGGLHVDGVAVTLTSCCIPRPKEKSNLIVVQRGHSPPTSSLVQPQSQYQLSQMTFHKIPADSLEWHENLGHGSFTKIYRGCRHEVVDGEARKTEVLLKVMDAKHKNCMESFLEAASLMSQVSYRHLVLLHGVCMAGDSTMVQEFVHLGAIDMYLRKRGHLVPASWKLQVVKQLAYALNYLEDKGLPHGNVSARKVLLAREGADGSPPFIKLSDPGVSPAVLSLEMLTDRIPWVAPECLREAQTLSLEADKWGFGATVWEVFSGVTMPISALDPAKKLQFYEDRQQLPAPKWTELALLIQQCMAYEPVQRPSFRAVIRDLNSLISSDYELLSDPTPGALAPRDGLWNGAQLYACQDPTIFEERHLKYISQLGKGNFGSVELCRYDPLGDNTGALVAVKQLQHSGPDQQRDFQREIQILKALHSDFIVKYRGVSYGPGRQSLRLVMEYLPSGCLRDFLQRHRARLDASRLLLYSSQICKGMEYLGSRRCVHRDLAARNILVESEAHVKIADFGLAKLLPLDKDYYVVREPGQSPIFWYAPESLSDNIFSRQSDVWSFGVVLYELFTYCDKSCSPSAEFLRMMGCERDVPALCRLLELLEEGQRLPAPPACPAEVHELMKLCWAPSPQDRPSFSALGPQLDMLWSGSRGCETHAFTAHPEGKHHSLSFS
# [5] = target: T2, Tyrosine-protein kinase JAK3 (Homo sapiens); settings: at 10 µM
# [6] = target: Mitogen-activated protein kinase 8 (Homo sapiens) (UniProt P45983); settings: at 1 µM
# [7] = target: Mitogen-activated protein kinase 8 (Homo sapiens) (UniProt P45983); settings: at 10 µM
# [8] = target: Mitogen-activated protein kinase 10 (Homo sapiens) (UniProt P53779); settings: at 1 µM
# [9] = target: Mitogen-activated protein kinase 10 (Homo sapiens) (UniProt P53779); settings: at 10 µM
# [10] = target: Vascular endothelial growth factor receptor 2 (Homo sapiens) (UniProt P35968); settings: at 1 µM
# [11] = target: Vascular endothelial growth factor receptor 2 (Homo sapiens) (UniProt P35968); settings: at 10 µM
# [12] = target: LIM domain kinase 1 (Homo sapiens) (UniProt P53667); settings: at 1 µM
# [13] = target: LIM domain kinase 1 (Homo sapiens) (UniProt P53667); settings: at 10 µM
# [14] = target: Serine/threonine-protein kinase 10 (Homo sapiens) (UniProt O94804); settings: at 1 µM
# [15] = target: Serine/threonine-protein kinase 10 (Homo sapiens) (UniProt O94804); settings: at 10 µM
# [16] = target: Mitogen-activated protein kinase 9 (Homo sapiens) (UniProt P45984); settings: at 10 µM
# [17] = target: T3, Serine/threonine-protein kinase STK11 (Homo sapiens) (UniProt Q15831); settings: at 1 µM
# T3 sequence (whole entry): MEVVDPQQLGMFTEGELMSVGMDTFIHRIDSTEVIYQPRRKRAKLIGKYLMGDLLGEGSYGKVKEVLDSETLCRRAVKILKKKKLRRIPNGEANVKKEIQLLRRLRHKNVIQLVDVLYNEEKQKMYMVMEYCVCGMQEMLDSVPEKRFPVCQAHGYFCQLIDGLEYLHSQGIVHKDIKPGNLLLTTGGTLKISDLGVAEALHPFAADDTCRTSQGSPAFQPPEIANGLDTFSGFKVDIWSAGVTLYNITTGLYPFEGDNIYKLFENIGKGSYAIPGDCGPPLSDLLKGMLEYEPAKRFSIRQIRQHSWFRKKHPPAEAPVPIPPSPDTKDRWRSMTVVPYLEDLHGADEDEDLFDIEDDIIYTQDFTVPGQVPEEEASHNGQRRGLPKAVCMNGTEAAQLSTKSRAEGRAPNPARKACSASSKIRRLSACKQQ
# [18] = target: T3, Serine/threonine-protein kinase STK11 (Homo sapiens); settings: at 10 µM
# [19] = target: Tyrosine-protein kinase Lck (Homo sapiens) (UniProt P06239); settings: at 1 µM
# [20] = target: Mitogen-activated protein kinase 9 (Homo sapiens) (UniProt P45984); settings: at 1 µM
# Chain of Tyrosine-protein kinase JAK2 (Homo sapiens) (O60674 whole entry): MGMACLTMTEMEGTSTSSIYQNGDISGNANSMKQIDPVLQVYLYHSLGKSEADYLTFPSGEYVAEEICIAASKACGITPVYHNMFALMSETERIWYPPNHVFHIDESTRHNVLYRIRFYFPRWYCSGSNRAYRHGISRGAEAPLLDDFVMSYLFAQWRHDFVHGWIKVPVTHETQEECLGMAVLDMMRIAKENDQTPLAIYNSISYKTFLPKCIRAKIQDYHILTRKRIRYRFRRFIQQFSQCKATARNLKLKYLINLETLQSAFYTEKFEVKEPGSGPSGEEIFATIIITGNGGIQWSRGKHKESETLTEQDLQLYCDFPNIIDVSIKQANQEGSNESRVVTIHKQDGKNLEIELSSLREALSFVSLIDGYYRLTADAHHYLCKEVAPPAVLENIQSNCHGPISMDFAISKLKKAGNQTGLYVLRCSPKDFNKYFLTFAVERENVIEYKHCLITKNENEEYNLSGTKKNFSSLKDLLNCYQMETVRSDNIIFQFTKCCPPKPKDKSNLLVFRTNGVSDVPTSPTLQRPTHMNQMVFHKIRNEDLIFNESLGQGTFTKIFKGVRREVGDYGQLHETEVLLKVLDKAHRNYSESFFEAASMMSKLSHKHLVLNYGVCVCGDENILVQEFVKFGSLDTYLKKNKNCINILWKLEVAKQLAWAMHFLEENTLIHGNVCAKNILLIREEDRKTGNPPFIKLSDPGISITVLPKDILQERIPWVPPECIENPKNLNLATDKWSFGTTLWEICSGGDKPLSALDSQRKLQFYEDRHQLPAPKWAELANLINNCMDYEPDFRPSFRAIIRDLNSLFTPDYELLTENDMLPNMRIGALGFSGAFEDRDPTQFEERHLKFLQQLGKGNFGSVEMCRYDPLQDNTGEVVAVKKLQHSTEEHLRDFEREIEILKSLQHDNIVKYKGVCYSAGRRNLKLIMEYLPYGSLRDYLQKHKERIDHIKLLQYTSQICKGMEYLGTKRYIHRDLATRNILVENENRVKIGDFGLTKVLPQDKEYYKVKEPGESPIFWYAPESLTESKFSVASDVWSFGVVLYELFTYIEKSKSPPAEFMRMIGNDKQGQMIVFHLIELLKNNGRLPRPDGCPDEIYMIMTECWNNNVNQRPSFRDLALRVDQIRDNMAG
# Chain of Mitogen-activated protein kinase 9 (Homo sapiens) (P45984 whole entry, looked up): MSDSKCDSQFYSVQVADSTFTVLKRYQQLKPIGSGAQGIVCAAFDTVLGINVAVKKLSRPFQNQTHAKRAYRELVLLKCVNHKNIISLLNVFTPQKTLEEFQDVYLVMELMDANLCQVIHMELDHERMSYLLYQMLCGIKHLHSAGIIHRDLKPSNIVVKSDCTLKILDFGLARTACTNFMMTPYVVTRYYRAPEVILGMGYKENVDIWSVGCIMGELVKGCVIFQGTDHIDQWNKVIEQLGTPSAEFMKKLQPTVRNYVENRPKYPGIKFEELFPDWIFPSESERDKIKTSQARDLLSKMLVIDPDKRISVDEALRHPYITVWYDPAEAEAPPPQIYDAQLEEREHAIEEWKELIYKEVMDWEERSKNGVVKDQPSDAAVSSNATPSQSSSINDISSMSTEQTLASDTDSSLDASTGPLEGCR
# Chain of Vascular endothelial growth factor receptor 2 (Homo sapiens) (P35968 whole entry, the tested form may be a part): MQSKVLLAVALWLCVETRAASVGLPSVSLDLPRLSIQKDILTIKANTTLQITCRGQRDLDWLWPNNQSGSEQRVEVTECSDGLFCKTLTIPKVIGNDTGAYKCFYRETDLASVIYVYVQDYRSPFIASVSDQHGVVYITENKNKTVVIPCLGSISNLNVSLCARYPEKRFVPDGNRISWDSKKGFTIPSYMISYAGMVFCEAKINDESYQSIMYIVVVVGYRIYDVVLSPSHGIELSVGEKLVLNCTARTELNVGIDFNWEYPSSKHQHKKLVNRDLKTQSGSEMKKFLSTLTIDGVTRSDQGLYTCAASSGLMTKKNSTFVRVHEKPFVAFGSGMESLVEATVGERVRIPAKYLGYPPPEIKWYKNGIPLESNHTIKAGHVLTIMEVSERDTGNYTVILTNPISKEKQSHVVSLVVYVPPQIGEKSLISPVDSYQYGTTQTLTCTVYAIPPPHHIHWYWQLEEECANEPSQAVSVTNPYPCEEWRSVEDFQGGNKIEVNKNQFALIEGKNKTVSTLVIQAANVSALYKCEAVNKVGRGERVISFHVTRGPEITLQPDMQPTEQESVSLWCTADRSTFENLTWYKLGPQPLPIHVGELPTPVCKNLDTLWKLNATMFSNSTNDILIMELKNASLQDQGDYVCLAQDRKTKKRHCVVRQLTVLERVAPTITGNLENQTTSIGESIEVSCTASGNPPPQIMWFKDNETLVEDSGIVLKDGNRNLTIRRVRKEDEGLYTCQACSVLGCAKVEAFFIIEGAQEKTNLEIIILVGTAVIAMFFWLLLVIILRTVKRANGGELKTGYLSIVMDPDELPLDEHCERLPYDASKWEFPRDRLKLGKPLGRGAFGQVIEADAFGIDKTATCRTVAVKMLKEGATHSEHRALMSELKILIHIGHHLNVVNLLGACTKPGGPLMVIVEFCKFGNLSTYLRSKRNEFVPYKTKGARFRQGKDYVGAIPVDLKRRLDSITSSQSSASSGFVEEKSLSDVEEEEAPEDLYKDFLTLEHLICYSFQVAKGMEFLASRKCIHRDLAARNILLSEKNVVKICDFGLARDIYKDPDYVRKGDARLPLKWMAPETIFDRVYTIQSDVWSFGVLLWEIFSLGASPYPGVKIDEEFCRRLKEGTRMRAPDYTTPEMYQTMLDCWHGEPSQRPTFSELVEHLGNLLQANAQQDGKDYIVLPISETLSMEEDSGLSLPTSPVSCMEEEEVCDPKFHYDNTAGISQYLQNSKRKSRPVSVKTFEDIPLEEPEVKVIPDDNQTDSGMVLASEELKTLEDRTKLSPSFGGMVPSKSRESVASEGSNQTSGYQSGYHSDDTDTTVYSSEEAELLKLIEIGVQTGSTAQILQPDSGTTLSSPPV
# Chain of Serine/threonine-protein kinase 10 (Homo sapiens) (O94804 whole entry, looked up): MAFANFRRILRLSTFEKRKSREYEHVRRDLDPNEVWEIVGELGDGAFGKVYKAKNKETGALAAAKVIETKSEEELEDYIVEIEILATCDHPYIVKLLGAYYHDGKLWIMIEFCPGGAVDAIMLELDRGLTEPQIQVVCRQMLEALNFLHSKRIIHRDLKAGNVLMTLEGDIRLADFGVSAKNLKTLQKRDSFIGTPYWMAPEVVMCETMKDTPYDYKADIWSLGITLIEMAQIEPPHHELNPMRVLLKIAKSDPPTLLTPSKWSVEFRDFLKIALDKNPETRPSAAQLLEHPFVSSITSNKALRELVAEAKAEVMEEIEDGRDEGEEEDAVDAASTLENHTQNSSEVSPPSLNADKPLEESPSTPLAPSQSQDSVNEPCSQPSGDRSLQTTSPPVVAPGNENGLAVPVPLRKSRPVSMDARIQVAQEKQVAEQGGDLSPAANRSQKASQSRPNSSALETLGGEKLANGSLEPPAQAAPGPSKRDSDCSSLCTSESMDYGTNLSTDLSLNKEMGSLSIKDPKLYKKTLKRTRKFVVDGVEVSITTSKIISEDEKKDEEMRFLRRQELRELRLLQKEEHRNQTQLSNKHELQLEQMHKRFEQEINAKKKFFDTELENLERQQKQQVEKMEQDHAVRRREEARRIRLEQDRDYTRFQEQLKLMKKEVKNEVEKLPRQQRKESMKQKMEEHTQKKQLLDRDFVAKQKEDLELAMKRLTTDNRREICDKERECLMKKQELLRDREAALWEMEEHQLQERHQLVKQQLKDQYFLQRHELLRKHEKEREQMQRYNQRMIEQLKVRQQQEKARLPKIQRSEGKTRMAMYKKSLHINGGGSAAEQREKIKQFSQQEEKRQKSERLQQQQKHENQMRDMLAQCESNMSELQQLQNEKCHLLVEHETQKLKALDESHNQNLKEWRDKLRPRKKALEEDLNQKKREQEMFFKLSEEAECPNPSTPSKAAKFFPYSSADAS
# Chain of LIM domain kinase 1 (Homo sapiens) (P53667 whole entry, looked up, the tested form may be a part): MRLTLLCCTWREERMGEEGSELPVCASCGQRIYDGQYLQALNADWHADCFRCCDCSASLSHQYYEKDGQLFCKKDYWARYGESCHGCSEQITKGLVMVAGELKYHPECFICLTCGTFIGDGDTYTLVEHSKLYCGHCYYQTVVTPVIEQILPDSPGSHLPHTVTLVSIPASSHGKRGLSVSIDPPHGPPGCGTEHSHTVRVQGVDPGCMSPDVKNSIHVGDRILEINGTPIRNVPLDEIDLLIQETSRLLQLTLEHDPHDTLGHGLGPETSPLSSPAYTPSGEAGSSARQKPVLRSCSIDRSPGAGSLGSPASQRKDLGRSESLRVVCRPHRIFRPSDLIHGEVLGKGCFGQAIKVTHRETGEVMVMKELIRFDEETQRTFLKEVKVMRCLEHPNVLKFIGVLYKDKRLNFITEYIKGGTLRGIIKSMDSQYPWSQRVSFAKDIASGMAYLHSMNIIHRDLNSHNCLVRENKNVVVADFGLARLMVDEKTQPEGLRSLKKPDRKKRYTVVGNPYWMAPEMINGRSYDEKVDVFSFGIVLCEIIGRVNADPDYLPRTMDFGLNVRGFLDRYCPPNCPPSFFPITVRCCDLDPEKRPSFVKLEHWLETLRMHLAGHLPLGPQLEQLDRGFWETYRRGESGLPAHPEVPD
# Chain of Tyrosine-protein kinase Lck (Homo sapiens) (P06239 2-509 limits assumed): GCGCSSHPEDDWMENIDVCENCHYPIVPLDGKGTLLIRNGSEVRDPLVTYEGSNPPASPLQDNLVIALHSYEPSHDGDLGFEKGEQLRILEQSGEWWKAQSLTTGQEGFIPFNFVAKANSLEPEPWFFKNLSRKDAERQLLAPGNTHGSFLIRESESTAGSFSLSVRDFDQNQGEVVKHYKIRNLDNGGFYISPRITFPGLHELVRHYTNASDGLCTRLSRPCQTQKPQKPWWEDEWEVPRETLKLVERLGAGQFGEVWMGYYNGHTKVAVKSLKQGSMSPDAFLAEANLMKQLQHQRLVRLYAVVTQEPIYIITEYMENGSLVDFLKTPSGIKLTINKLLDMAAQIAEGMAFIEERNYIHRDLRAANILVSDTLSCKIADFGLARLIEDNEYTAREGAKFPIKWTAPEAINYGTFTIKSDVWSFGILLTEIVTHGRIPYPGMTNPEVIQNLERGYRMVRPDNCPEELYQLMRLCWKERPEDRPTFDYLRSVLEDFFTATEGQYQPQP
Compound,residual activity [1] [%],residual activity [2] [%],residual activity [3] [%],residual activity [4] [%],residual activity [5] [%],residual activity [6] [%],residual activity [7] [%],residual activity [8] [%],residual activity [9] [%],residual activity [10] [%],residual activity [11] [%],residual activity [12] [%],residual activity [13] [%],residual activity [14] [%],residual activity [15] [%],residual activity [16] [%],residual activity [17] [%],residual activity [18] [%],residual activity [19] [%],residual activity [20] [%]
CC(C)(C)c1nc2c3ccc(F)cc3c3c(=O)[nH]ccc3c2[nH]1,66,-1,1,1,1,32,9,-2,-7,65,24,98,63,72,32,–,–,–,–,–
CCCC(=O)Oc1ccc2[nH]c(C(=O)c3cc4ccccc4[nH]3)cc2c1,101,103,100,–,–,94,81,69,69,94,70,98,80,85,96,89,98,96,89,–
Nc1nc(Nc2ccc(S(N)(=O)=O)cc2)nn1C(=O)c1c(F)cccc1F,40,11,0,7,1,–,–,51,12,33,4,12,2,17,6,48,99,95,58,102
Nc1ncnc2c1cnn2-c1ccccc1,97,126,93,–,–,–,–,78,70,102,83,99,67,98,85,95,96,98,–,–
COc1cc2ncnc(Nc3cccc(Cl)c3)c2cc1OC,105,123,86,109,118,112,122,73,50,60,16,111,41,24,8,–,100,101,52,–
COc1cc2nccc(Oc3ccc(NC(=S)NC(=O)c4ccccc4C)cc3)c2cc1OC,48,–,–,86,92,95,78,69,79,4,3,60,28,6,7,87,98,90,1,–
COc1cc2c(cc1OC)-c1n[nH]c(Nc3cccc(F)c3)c1C2,41,–,108,–,114,–,–,53,33,75,25,13,2,59,37,69,–,–,–,101
O=C1NC(=O)C(c2cn(CCCO)c3ncccc23)=C1c1cnccn1,91,–,–,–,–,–,–,89,86,64,63,–,80,94,80,80,85,75,–,96
Nc1ncnc2c1c(-c1ccc(Oc3ccccc3)cc1)cn2C1CCCC1,4,96,124,91,65,100,64,77,81,24,3,72,13,73,38,92,105,91,1,104
CSc1nc(-c2ccc(F)cc2)c(-c2ccnc(NC(C)c3ccccc3)c2)[nH]1 (stereo not drawn),53,–,–,–,–,90,32,4,-3,–,87,–,71,–,96,-6,–,98,85,39
O=C(CCCc1ccc(-c2ccccc2F)cc1)Nc1ccc(O)cc1,98,108,111,104,104,99,98,109,94,110,108,96,85,112,94,99,100,97,99,93
Cn1c2ccccc2c2c3c(c4c5ccccc5n(CCC#N)c4c21)CNC3=O,4,4,3,1,2,–,31,7,9,7,6,48,20,21,8,73,82,96,–,–
